ClpP mod: qHTS Assay for Activators of ClpP. ATP-dependent Clp protease proteolytic subunit (Bacillus subtilis (strain 168)), P80244. purified B. subtilis ClpP, FRET peptide cleavage, 20 min. Potency, µM (highest dose often 57.5 µM), for the others: top-dose activity change, negative = active. 340,000 tested, 1.9% active. AID 651965, 2013; active = well fitted falling curve with a large enough effect; inconclusive = small, poorly fitted or top-dose-only effect; inactive = no such curve, though single readings can be large or run the other way; also: the source files actives as falling curves though it sought activators and does not explain the sign; nearly all actives have a fitted effect of over 65% in size
Target sequence (P80244 whole entry, looked up): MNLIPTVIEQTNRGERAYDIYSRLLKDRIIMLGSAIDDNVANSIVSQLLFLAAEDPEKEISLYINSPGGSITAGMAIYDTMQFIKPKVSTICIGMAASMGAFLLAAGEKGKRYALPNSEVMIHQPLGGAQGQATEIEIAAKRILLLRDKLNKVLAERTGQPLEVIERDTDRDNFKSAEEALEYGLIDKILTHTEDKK
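Buffer: 100 mM Tris/HCl pH8, 100 mM KCl, 0.05% low protease BSA, 2.5% glycerol, 0.01% Tween-20. ClpP 10 microg/mL final; 20 min RT; delta FRET normalized to ADEP and DMSO controls.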
DT40 TDP1 no CPT: qHTS for Inhibitors of human tyrosyl-DNA phosphodiesterase 1 (TDP1): qHTS in cells in absence of CPT; DT40 Tdp1-/- hTDP1 cells, no CPT, ATP luminescence, 48 h; Potency, µM (doses to about 46.2 µM), without a hit: top-dose activity change, negative = growth inhibition, usual class: inhibitors; 420,000 tested, 15% active; also: % is scaled to controls: 0 for no effect and ±100 for the full control effect; nearly all actives have a fitted effect of over 55% in size
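A cellular qHTS used chicken DT40 cells lacking endogenous Tdp1 but carrying stably transfected human TDP1. Compounds were applied without camptothecin, and cell growth kinetics were judged by ATP-dependent luminescence after ≥48 hr.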
TDP1 cell CPT: DT40-hTDP1 cell growth loss with CPT; chicken DT40 Tdp1-/-;hTDP1 cells + 20 nM CPT, ATP luminescence, 48 h; Potency, µM (doses to about 46.2 µM), without a hit: at the highest dose activity change, negative = growth inhibition, most hits filed as inhibitors; 420,000 tested, 12% active; also: % is scaled to controls: 0 for no effect and ±100 for the full control effect; nearly all actives have a fitted effect of over 55% in size
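Chicken DT40 Tdp1-/- cells complemented with human TDP1, 400 cells/well, exposed to compounds plus 20 nM camptothecin for at least 48 h at 37 C; viability read as ATP content by CellTiter-Glo luminescence.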
TDP1 block: blocks human tyrosyl-DNA phosphodiesterase 1; recombinant TDP1, AlphaScreen DNA substrate cleavage; AID 485290; Potency, µM (series often up to 130 µM), for the others: top-dose activity change, negative = inhibition, actives largely listed as inhibitors; 350,000 tested, 0.28% active; Q9NUW8; also: % is scaled to controls: 0 for no effect and ±100 for the full control effect; nearly all actives have a fitted effect of over 40% in size
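Enzyme-compound mixtures sat 15 min at room temperature, followed by a 5 min reaction with 15 nM final substrate and 10 min with AlphaScreen beads. Recombinant human Tdp1 was used at 1 nM final.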
* = called active by the depositor; [ ] = remark or other dose. Only some compounds are listed: those with a hit (about 17% of all), similar ones and a draw of the others. Unless noted, calls follow the shape of the dose curve; as a rule, active = well fitted curve in the direction sought with a large enough effect; inconclusive = small, poorly fitted or top-dose-only effect, or another doubt; inactive = no such curve, though single readings can be large; an effect the other way counts as inactive or inconclusive. Potency is read from the fitted curve at half-maximal effect.

Results for O=S(=O)(NCC(c1ccc2c(c1)OCO2)N1CCOCC1)c1ccccc1 (centres undefined) ?
ClpP mod: -3%; DT40 TDP1 no CPT: -19%; TDP1 cell CPT: -8%; TDP1 block: -3%

How did O=C(Nc1cccc(S(=O)(=O)NC2=NCCCCC2)c1)c1ccc(Cl)cc1 do in these assays?
ClpP mod: 1%; DT40 TDP1 no CPT: 12µM*; TDP1 cell CPT: 23µM*; TDP1 block: -4%

How did CCCCCCCCCCCCN1[C@@H](CC(=O)OC)c2cc(F)ccc2S1(=O)=O do in these assays?
ClpP mod: 1%; DT40 TDP1 no CPT: 10µM*; TDP1 cell CPT: inconclusive

How did COc1ccc(S(=O)(=O)N2CCCCC2c2cc(C(=O)NCc3ccccc3)no2)cc1 (centres undefined) do in these assays?
ClpP mod: 0%; DT40 TDP1 no CPT: inconclusive; TDP1 cell CPT: 26µM*

What do the screens show for `CCN(c1ccccc1)S(=O)(=O)c1cc(C(=O)O)ccc1C`?
ClpP mod: -2%; DT40 TDP1 no CPT: -6%; TDP1 cell CPT: 14%; TDP1 block: 22µM*

How did COCc1cc(C)n(CC(=O)Nc2ccccc2C(=O)OC)c(=O)c1C#N do in these assays?
ClpP mod: 18µM*; DT40 TDP1 no CPT: 7%; TDP1 cell CPT: 0%; TDP1 block: 1%

How did COc1ccc(NC(=O)CN2CCN(S(=O)(=O)c3ccc(Cl)cc3)CC2)cc1Cl do in these assays?
ClpP mod: 4%; DT40 TDP1 no CPT: inconclusive; TDP1 cell CPT: -28%; TDP1 block: 3%

What do the screens show for `COC(=O)c1ccc(N2CCCCC2)c(NC(=O)c2ccco2)c1`?
DT40 TDP1 no CPT: 23µM*; TDP1 cell CPT: inconclusive

Results for CC(=O)c1ccc(N2CCN(C(=O)c3cc4c(s3)-c3ccccc3OC4)CC2)cc1 ?
ClpP mod: -27%; TDP1 block: -2%

How did CC(=O)N1c2ccccc2CC1C(=O)N1CCN(c2ccccc2)CC1 (centres undefined) do in these assays?
ClpP mod: 0%; DT40 TDP1 no CPT: -14%; TDP1 cell CPT: -2%; TDP1 block: 1%

What do the screens show for `Cc1cccc(N(CC(=O)Nc2cccnc2)S(C)(=O)=O)c1`?
ClpP mod: 1%; DT40 TDP1 no CPT: 0%; TDP1 cell CPT: -2%; TDP1 block: -1%

What do the screens show for `COc1ccccc1NC(=S)N(Cc1ccco1)Cc1cc2cc(C)ccc2[nH]c1=O`?
ClpP mod: 2%; DT40 TDP1 no CPT: 13µM*; TDP1 cell CPT: 9.2µM*; TDP1 block: 2%

How did Cc1ccc(Cl)cc1N1CCN(C(=O)C2CCN(S(=O)(=O)c3cccnc3)CC2)CC1 do in these assays?
ClpP mod: -2%; DT40 TDP1 no CPT: 4.6µM*; TDP1 cell CPT: 2.9µM*; TDP1 block: 6%

What do the screens show for `Cc1cccc(N(Cc2cc3ccc(C)cc3[nH]c2=O)S(=O)(=O)c2ccccc2)c1`?
ClpP mod: 25µM*; DT40 TDP1 no CPT: inconclusive; TDP1 cell CPT: -28%; TDP1 block: 3%

What do the screens show for `COC/C=C/C1=CC2=CC(=O)C(C)(OC(=O)c3cnc4ccccc4n3)C(=O)C2=CO1` (centres undefined)?
TDP1 block: -1%

What do the screens show for `COc1ccc2oc(C(=O)OC(C)C(=O)NC3(C#N)CCCCC3)c(C)c2c1` (centres undefined)?
ClpP mod: 25µM*; DT40 TDP1 no CPT: inconclusive; TDP1 cell CPT: inconclusive

What do the screens show for `C=CCc1ccccc1OCc1nc2ccc(C)cc2[nH]1`?
ClpP mod: -1%; DT40 TDP1 no CPT: inconclusive; TDP1 cell CPT: inconclusive; TDP1 block: 9%

Results for O=C(NC1CCCC1)C(c1ccc(F)cc1)N(C(=O)c1csnn1)C1CC1 (centres undefined) ?
ClpP mod: -1%; DT40 TDP1 no CPT: -9%; TDP1 cell CPT: 12%

Results for CC(C)NC(=O)c1cc(-c2ccc(F)cc2OC(C)C)n[nH]1 ?
ClpP mod: -1%; DT40 TDP1 no CPT: inconclusive; TDP1 cell CPT: -23%

What do the screens show for `COc1ccc(/C=C2\SC(=S)N(CCCC(=O)Nc3ccc(C(=O)O)cc3)C2=O)cc1OC`?
ClpP mod: -2%; DT40 TDP1 no CPT: -11%; TDP1 cell CPT: -14%; TDP1 block: 50µM*

How did C(=N\Nc1ccccc1)/c1ccc(N2CCOCC2)cc1 do in these assays?
ClpP mod: -5%; DT40 TDP1 no CPT: -23%; TDP1 cell CPT: inconclusive; TDP1 block: 9%

How did Cc1cc2nc(-c3ccc(SCC(=O)N4CCc5ccccc54)nc3)[nH]c2cc1C do in these assays?
ClpP mod: 107%; DT40 TDP1 no CPT: 23µM*; TDP1 cell CPT: 9.2µM*; TDP1 block: -9%

How did CN(C)c1oc(-c2ccccc2F)nc1C#N do in these assays?
ClpP mod: 4%; DT40 TDP1 no CPT: -8%; TDP1 cell CPT: 2%; TDP1 block: -5%

How did CC(=O)N1CCn2c3c(c4cc(C)ccc42)CCCC31 (centres undefined) do in these assays?
ClpP mod: inconclusive; DT40 TDP1 no CPT: -24%; TDP1 cell CPT: -6%; TDP1 block: 8%

What do the screens show for `O=C(CSc1ncc(-c2ccc(F)cc2)n1Cc1ccco1)Nc1nccs1`?
ClpP mod: 1%; DT40 TDP1 no CPT: 21µM*; TDP1 cell CPT: inconclusive; TDP1 block: 4%

How did Cc1ccc(O)c(N=CC2=C(O)c3ccccc3C2=O)c1 do in these assays?
ClpP mod: 0%; DT40 TDP1 no CPT: 23µM*; TDP1 cell CPT: inconclusive; TDP1 block: 10%

How did COc1ccccc1N1CCN(C(c2cccs2)C(C)NC(=O)c2cccnc2)CC1 (centres undefined) do in these assays?
ClpP mod: 2%; DT40 TDP1 no CPT: inconclusive; TDP1 cell CPT: inconclusive; TDP1 block: 1%

Results for COC(=O)c1cc2sccc2n1Cc1nc(-c2ccc(C)cc2)oc1C ?
ClpP mod: -4%; DT40 TDP1 no CPT: -4%; TDP1 cell CPT: -8%; TDP1 block: -3%

What do the screens show for `COc1ccc(Nc2nc(C)cc(=O)[nH]2)cc1`?
ClpP mod: -1%; DT40 TDP1 no CPT: -6%; TDP1 cell CPT: -4%; TDP1 block: -2%

What do the screens show for `CCOc1ccc(N2CC(c3nc4ccccc4n3CCCOc3ccccc3OC)CC2=O)cc1` (centres undefined)?
ClpP mod: 7%; DT40 TDP1 no CPT: 8.2µM*; TDP1 cell CPT: inconclusive; TDP1 block: 0%

Results for CCOC(=O)C1CCCN(C(=O)c2cc(S(=O)(=O)N3CCCCC3)c[nH]2)C1 (centres undefined) ?
ClpP mod: -2%; DT40 TDP1 no CPT: -9%; TDP1 cell CPT: -1%

Results for CCc1nnc(SC(CC)C(=O)NCCOC)c2cc3occc3n12 (centres undefined) ?
ClpP mod: -5%; DT40 TDP1 no CPT: inconclusive; TDP1 cell CPT: inconclusive; TDP1 block: -3%

What do the screens show for `CC1CCN(C(=O)C2CCN(S(=O)(=O)c3cc(Cl)ccc3Cl)CC2)CC1`?
DT40 TDP1 no CPT: 21µM*; TDP1 cell CPT: inconclusive; TDP1 block: -2%

How did Cc1ccc2[nH]c(O)c(N=Nc3nc4ccccc4s3)c2c1 do in these assays?
DT40 TDP1 no CPT: 7.3µM*; TDP1 cell CPT: 10µM*; TDP1 block: 3%

Compound activity (PubChem BioAssay)
